Results published in ChEMBL document CHEMBL1961873, “Compounds: GSK PKIS; Assays: Nanosyn kinase panel” (2012).

The compounds below were run against T1, MAP kinase-activated protein kinase 5 (Homo sapiens) (UniProt Q8IW41). Conditions: at 1 µM.
T1 sequence (whole entry): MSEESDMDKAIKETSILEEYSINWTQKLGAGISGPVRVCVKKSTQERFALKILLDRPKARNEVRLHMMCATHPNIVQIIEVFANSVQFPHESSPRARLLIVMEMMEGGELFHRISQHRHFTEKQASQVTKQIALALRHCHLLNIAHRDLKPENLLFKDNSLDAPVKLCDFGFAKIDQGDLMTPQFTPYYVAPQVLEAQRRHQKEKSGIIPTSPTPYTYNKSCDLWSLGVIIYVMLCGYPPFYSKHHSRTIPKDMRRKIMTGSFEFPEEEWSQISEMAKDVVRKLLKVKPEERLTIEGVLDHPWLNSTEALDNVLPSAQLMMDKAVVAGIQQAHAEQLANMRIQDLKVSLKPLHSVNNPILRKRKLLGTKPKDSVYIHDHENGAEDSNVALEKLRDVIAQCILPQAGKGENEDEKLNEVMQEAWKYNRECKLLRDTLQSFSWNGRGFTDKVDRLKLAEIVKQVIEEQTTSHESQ
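Further: mean inhibition of PRAK measured in the GSK PKIS screen.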

| SMILES | inhibition |
| --- | --- |
| NC(=O)c1cc(-c2ccncc2)cc(-c2ccccc2)c1N | 2.24% |
| COc1cc2ncn(-c3cc(OCc4cccs4)c(C(N)=O)s3)c2cc1OC | 5.17% |
| COc1ccc(C2=C(N3CCc4ccccc43)C(=O)NC2=O)cc1 | 2.12% |
| NS(=O)(=O)c1ccc(N/N=C2\C(=O)Nc3ccc(C(=O)NCCCn4ccnc4)cc32)cc1 | 4.54% |
| O=C(Nc1n[nH]c2nc(-c3ccc(O)cc3)c(Br)cc12)C1CC1 | 3.04% |
| Clc1ccc(CNc2nccc(-c3cnn4ncccc34)n2)cc1 | 0.03% |
| CS(=O)(=O)CCNCc1ccc(-c2ccc3ncnc(Nc4ccc(OCc5ccccc5)c(Br)c4)c3c2)o1 | 2.06% |
| c1ccc(Oc2ccc(Nc3ncc(-c4ccccc4)o3)cc2)cc1 | 0.94% |
| Cc1ccc(NC(=O)c2ccoc2)cc1-c1ccc(C(=O)NCC2CC2)cc1 | 0.83% |
| C/C(Nc1ccc(S(N)(=O)=O)cc1)=C1/C(=O)Nc2ccccc21 | 1.08% |
| Fc1ccc(-c2c(-c3ccncc3)nc3n2CCS3)cc1 | 1.61% |
| O=C(Nc1ccc(Oc2ccc3[nH]c(NC(=O)c4ccccc4)nc3c2)cc1)Nc1cc(C(F)(F)F)ccc1F | 0.98% |
| O=C1NC(=O)C(c2cccc(Cl)c2)=C1Nc1ccc(Cl)c(C(=O)O)c1 | 2.67% |
| NS(=O)(=O)c1ccc(Nc2cc(-c3ccc(O)c(F)c3)n[nH]2)cc1 | -1.22% |
| COC(=O)Nc1nc2ccc(Sc3ccc(NC(=O)Nc4cc(C(F)(F)F)ccc4F)cc3)cc2[nH]1 | -0.97% |
| Cc1nnc(-c2ccc(C)c(-c3ccc(C(=O)NCc4ccc(Cl)cc4)cc3)c2)o1 | 2.59% |
| COc1ccc2ncn(-c3cc(O[C@H](C)c4ccccc4Cl)c(C(N)=O)s3)c2c1 | 1.26% |

| SMILES | inhibition |
| --- | --- |
| COc1cc(N2CCN(C(C)C)CC2)ccc1Nc1nc(Nc2ccc(F)cc2C(=O)NC[C@@H](O)CO)c2cc[nH]c2n1 | 4.77% |
| NS(=O)(=O)c1ccc(N/N=C2\C(=O)Nc3ccc(-c4cnco4)cc32)cc1 | 3.26% |
| CN1CCN(CCCNc2nc3ccc(Oc4ccc(NC(=O)Nc5cc(C(F)(F)F)ccc5F)cc4)cc3[nH]2)CC1 | -1.41% |
| Fc1ccc(-c2ncn(C3CCNCC3)c2-c2ccnc(Oc3ccc(Oc4ccccc4)cc3)n2)cc1 | 1.72% |
| COc1cc(Nc2ncc3c(C)nc(-c4cccc(Oc5ccccc5)c4)n3n2)cc(OC)c1OC | -1.56% |
| CCc1ccc(Oc2nccc(-c3c(-c4ccc(F)cc4)ncn3C3CCNCC3)n2)cc1 | 2% |
| Cc1ccc(C(=O)NC(C)C)cc1-c1ccc(C(=O)NCC2CC2)cc1 | -1.11% |
| COc1cccc(-n2cnc3c(N/N=C/c4ccncc4)ncnc32)c1 | 2.56% |
| Fc1ccc(-c2ncn(C3CCNCC3)c2-c2ccnc(Oc3ccc4c(c3)OCO4)n2)cc1 | 2.05% |
| O=C(NCC1CC1)c1ccc(-c2cccc(C(=O)NC3CC3)c2)cc1 | -0.88% |
| C#Cc1cccc(Nc2ncnc3ccc(OCCCCNCCS(C)(=O)=O)cc23)c1 | 2.73% |
| NCc1ccc(-n2c(-c3nonc3N)nc3cnccc32)cc1 | 1.55% |
| O=C(Nc1n[nH]c2cc(-c3ccccc3)ccc12)C1CC1 | 0.86% |
| CCS(=O)(=O)c1ccc(OC)c(Nc2ncc(-c3cccc(-c4ccccc4F)c3)o2)c1 | -0.29% |
| CNC(=O)c1cncc(/C=C/c2c(C)cccc2C)c1 | -0.41% |
| CCC(=O)Nc1ccc(C)c(-c2ccc(C(=O)NCC3CC3)cc2)c1 | 0.76% |
| c1ccc(-c2n[nH]cc2-c2ccnc(-c3ccc(OCCN4CCOCC4)cc3)c2)nc1 | -0.78% |
